Cycloheximide cs: Cycloheximide Counterscreen for Small Molecule Inhibitors of Shiga Toxin; cell reporter, cycloheximide protein synthesis inhibition counterscreen; max response, %; hit rate 12% among 300,000; AID 2314, 2010; in the data active = max response mostly above about 13%, no sharp cut-off; inactive = mostly below about 14%; note: read at 38.3 µM for the half of the compounds with a filed dose; 0% is about no effect
Pf growth 96h: Primary qHTS for delayed death inhibitors of the malarial parasite plastid, 96 hour incubation | AID 504834, 2011 | P. falciparum luciferase reporter growth, 96 h | hit rate 6.9% among 320,000 | Potency, µM (series often up to 28.7 µM), for the others: at the highest dose activity change, negative = inhibition, actives largely listed as inhibitors; note: potency is the fitted concentration of half-maximal effect; % is set by controls: 0 for no effect and ±100 for the full control effect
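Erythrocytes infected with luciferase-expressing P. falciparum were dispensed at 2% hematocrit and 0.05% parasitemia (final), then incubated with compounds 96 hours at 37 C in 5% CO2. Luminescence after detection reagent addition reported growth.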
NS1 function inh: qHTS Assay for Inhibitors of Influenza NS1 Protein Function; Potency, µM (top dose mostly 46.1 µM), for inactives: at the highest dose activity, positive = more growth; hit rate 0.4% among 270,000; AID 2326, 2010; calls by dose curve; note: potency is the fitted concentration of half-maximal effect; actives are rising curves; nearly all actives have a fitted effect of over 50% in size
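S. cerevisiae expressing influenza A NS1, grown in glucose, washed, then diluted 1:100 into pH 6.0 -URA galactose medium with 23 nl compound. Growth recovery read as OD600; NS1-free strain serves as control.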
Sm TGR block: qHTS Assay for the Inhibitors of Schistosoma Mansoni Peroxiredoxins; hit rate 3% among 360,000; Potency, µM (doses to about 114 µM), for inactives: at the top dose activity change, negative = inhibition, hits mostly inhibitors; purified TGR, DTNB reduction, TNB absorbance 405 nm; Schistosoma mansoni thioredoxin glutathione reductase (TGR), Q962Y6; note: potency is the fitted concentration of half-maximal effect; % is set by controls: 0 for no effect and ±100 for the full control effect; nearly all actives have a fitted effect of over 60% in size
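TGR 20 nM + NADPH 100 uM (dispensed conc.), cpd preinc 15 min RT; start with NADPH (500 uM addition) then DTNB (15 mM addition). Kinetic TNB absorbance, 405 nm filter. Four-parameter Hill fit across titration.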
Shiga inhibitor: A qHTS for Small Molecule Inhibitors of Shiga Toxin; inhibition, % at 38.7 µM; hit rate 9.2% among 290,000; Vero cells, Shiga toxin protein synthesis inhibition reporter; AID 2315, 2010; in the data active = inhibition mostly above about 28%, no sharp cut-off; inactive = mostly below about 43%; note: 0% is about no effect
Pf growth 48h: Primary qHTS for delayed death inhibitors of the malarial parasite plastid, 48 hour incubation | P. falciparum luciferase growth in erythrocytes, 48 h | Potency, µM (highest dose often 28.7 µM), for inactives: at the top dose activity change, negative = inhibition, most hits filed as inhibitors | AID 504832, 2011 | hit rate 5.9% among 310,000; note: potency is the fitted concentration of half-maximal effect; % is set by controls: 0 for no effect and ±100 for the full control effect
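Compounds are pin-transferred into medium, infected erythrocytes (2% hematocrit, 0.1% parasitemia final) are added, and plates sit one parasite generation at 37 C in 5% CO2. Detection reagent is then added and luminescence measured.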
Numbers without * were called inactive; ? = inconclusive; nt = no result shown; [ ] = dose if it differs, or a comment. An excerpt weighted towards active compounds, which were near 21% of everything screened. Unless noted, calls come from the whole dose curve; as a rule, active = well fitted curve in the direction sought with a large enough effect; inconclusive = small, poorly fitted or top-dose-only effect, or another doubt; inactive = no such curve, though single readings can be large; an effect the other way counts as inactive or inconclusive.

SMILES	Cycloheximide cs	Pf growth 96h	NS1 function inh	Sm TGR block	Shiga inhibitor	Pf growth 48h
CC(C)CCC[C@@H](C)[C@@H]1CC[C@@H]2[C@H]3CC[C@H]4C[C@@H](N)CC[C@@]4(C)[C@@H]3CC[C@]21C	nt	nt	-33.0%	nt	nt	nt
O=S1(=O)CC=C(CSc2nc3ccccc3[nH]2)C1	-2.1	?	8.6%	2.3%	10.0	-2.7%
COc1ccc(CCNC(=O)[C@H](CC(C)C)NC(=O)N2CCn3c2nc2ccccc23)cc1OC	-2.1	?	-19.3%	-1.5%	-15.6	?
FC(F)(F)c1cccc(Cc2noc(CN3CCCC(CN4CCCC4)C3)n2)c1 (centres undefined)	-4.7	9.28µM*	1.1%	14.9%	-4.2	2.62µM*
Cc1cc(Br)ccc1NC(=O)COc1cc(=O)n(C)c2ccccc12	nt	nt	nt	-6.8%	nt	nt
Cc1ccc(Nc2n[nH]c(C)c2[N+](=O)[O-])cc1	29.3*	203.2%	-13.8%	-2.5%	42.6*	232.0%
Cc1occc1C(=O)Nc1cccc(Cl)c1Cl	24.4*	91.9%	-11.8%	-16.2%	48.3	54.1%
COc1cccc(NC(=O)CSc2nc3ccc(NC(=O)c4ccco4)cc3s2)c1	nt	nt	nt	4.2%	nt	nt
COc1ccccc1NC(=S)N1CCC(c2nc3cc(C)c(C)cc3[nH]2)CC1	-2.9	11.7µM*	?	2.6%	0.3	?
CCOC(=O)CNC(=O)c1ccc(-c2nn(C)c(=O)c3ccccc23)cc1	nt	nt	nt	0.0%	nt	nt
Cc1onc(-c2ccccc2Cl)c1C(=O)OCN1C(=O)c2ccccc2C1=O	-0.7	13.1µM*	-56.5%	-0.3%	-2.4	11.7%
COC(=O)CCCC1=CC2=CC(=O)C(C)(OC(=O)C3CCCC3)C(=O)C2=CO1 (centres undefined)	-4.8	43.4%	-0.1%	0.0%	-4.5	32.7%
COc1ccc(OC)c(S(=O)(=O)N2CCN(CC(O)COc3ccc(C#N)cc3)CC2)c1 (centres undefined)	-5.8	?	-9.6%	1.3%	-5.0	?
CC1(c2ccc(OC(F)F)cc2)NC(=O)N(CC(=O)NCCC2=CCCCC2)C1=O (centres undefined)	nt	-24.2%	nt	-14.7%	nt	?
CCN(CC#CCC(O)(c1ccccc1)c1ccccc1)C(C)C	-1.9	?	-6.2%	-22.5%	-3.3	8.28µM*
O=C(COC(=O)c1ccccc1Cl)Nc1nccs1	11.1*	61.8%	15.3%	5.3%	17.6	37.2%
CC(=O)OCC(=O)c1ccc2ccn(C(C)=O)c2c1	25.1*	10.4µM*	-6.4%	4.8%	31.8	3.8%
CCOc1ccc2nc(NC(=O)C3=NNC(=O)CC3)sc2c1	17.2*	88.1%	nt	-32.1%	69.3	60.5%
C=CCNC(=O)COc1ccccc1C#N	9.2	?	0.0%	3.7%	37.0	?
O=Cc1c(NCc2ccco2)nc2ccccn2c1=O	16.4*	5.0%	-2.6%	?	23.9	41.2%
Cc1cc(C)cc(N2CC(O)=C(c3nc4ccccc4c(=O)[nH]3)C2=N)c1	0.6	2.4%	-41.3%	5.9%	-3.4	28.3%
O=C(NC1CC1)C1CCN(c2ncnc3c2sc2cccc(F)c23)CC1	-1.2	?	-6.2%	4.3%	-12.8	nt
Cc1ccc(-c2nc(-c3ccccc3)no2)c(Cl)c1	12.2	-17.1%	-12.6%	0.0%	4.7	nt
COc1ccc(/C=C2\N=C(c3ccccc3)N(c3ccc(C(=O)O)cc3)C2=O)cc1OC	-2.3	?	13.7%	3.0%	-2.7	?
Cc1cc(-c2c(C)[nH]n(-c3ccc(Cl)cc3)c2=O)n(-c2ccc(Cl)cc2)n1	8.3	1.04µM*	11.7%	-22.4%	14.1	?
SMILES	Cycloheximide cs	Pf growth 96h	NS1 function inh	Sm TGR block	Shiga inhibitor	Pf growth 48h
CSc1ccc(/C=C/C(=O)c2ccc(NC(C)=O)cc2)cc1	32.9*	0.657µM*	-12.1%	-12.0%	59.5*	-3.5%
COc1ccc(N(CC(=O)NCC2CCCO2)S(=O)(=O)c2ccccc2)cc1OC (centres undefined)	-4.2	-11.1%	-3.8%	3.5%	-5.7	7.0%
Cc1oc2ccc(O)cc2c1C(=O)OC(C)C	21.9*	-33.0%	0.4%	-1.1%	54.6	63.7%
CCc1cc(=O)oc2cc(C)cc(OCC(=O)NC(Cc3c[nH]c4ccc(O)cc34)C(=O)O)c12 (centres undefined)	-1.2	-25.2%	14.0%	-7.2%	-7.3	-9.2%
CCOc1ccc(NC(=O)CN2C(=O)NC(CCSC)C2=O)cc1 (centres undefined)	-3.0	7.8%	nt	-8.3%	-14.9	-13.2%
Cc1ccc(NC(=O)c2nc(-c3ccncc3)no2)c(Cl)c1	nt	nt	nt	11.6%	nt	nt
O=c1ccc(/C=C/c2ccccc2)nn1Cc1ccccc1	-5.6	-27.7%	6.1%	-6.6%	-8.4	nt
COc1ccc(CNC(=O)CCc2c(C)c3cc4c(C)coc4cc3oc2=O)cc1	nt	nt	nt	48.7%	nt	nt
O=C(CCCn1c(=O)c2cccn2c2cccnc21)Nc1ccccc1Br	nt	nt	nt	6.4%	nt	nt
COc1ccc(CCN(C)S(=O)(=O)c2ccc(Cl)nc2)cc1OC	6.5	0.6%	nt	4.6%	-4.3	-18.0%
O=[N+]([O-])c1c(Nc2ccccc2O)cc(Cl)c2nonc12	-10.0	1.8%	-58.1%	0.631µM*	1.2	11.7µM*
CCc1cc(=O)oc2cc(C)cc(OCC(=O)NC3CC3)c12	-8.9	?	5.3%	-1.9%	-0.9	11.7µM*
O=C1OC(CN2CCOCC2)CN1N=Cc1ccc([N+](=O)[O-])o1 (centres undefined)	nt	?	nt	-31.7%	nt	13.1µM*
CC1(C)N=C(N)N=C(N)N1c1ccc(F)cc1F	-4.3	9.28µM*	4.6%	0.7%	3.0	?
Cc1c(OCc2ccccc2)cccc1OCc1ccccc1	21.1*	16.3%	-8.5%	-2.1%	17.6	21.7%
CCCCCCCCCCn1c2c(c(=N)c3c1CCC3)CCC2	-3.5	0.117µM*	-165.2%	-0.6%	-27.8	0.262µM*
NS(=O)(=O)c1ccc(N=Nc2cc3ccccc3c(C(=O)O)c2O)cc1	nt	nt	7.6%	nt	nt	nt
S=C(c1ccc2c(c1)OCO2)N1CCCCCC1	-3.6	11.7µM*	-3.3%	-22.6%	-12.0	nt
CCOc1ccc(NC(=O)COC(=O)c2ccc3c(c2)OCO3)cc1	nt	55.6%	nt	-10.9%	nt	30.6%
N#CC1=C2C=CC=CN2CC1=O	30.4*	140.8%	5.3%	2.2%	110.5*	155.4%
Cc1ccc(CS(=O)(=O)c2cn(CC(=O)Nc3ccon3)c3ccccc23)cc1	nt	-8.2%	nt	-8.3%	nt	0.8%
COc1ccc(NC(=O)C2CCCN(S(=O)(=O)c3ccc4[nH]c(=O)ccc4c3)C2)cc1OC (centres undefined)	24.7	11.7µM*	-6.8%	-20.1%	12.5	24.5%
Clc1ccc(-c2nn3c(C4COc5ccccc5O4)nnc3s2)cc1 (centres undefined)	20.0*	?	-86.6%	-2.9%	-3.5	-5.3%
